From PubChem BioAssay
Values without a mark were called inactive. The source made the active and inactive calls.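 The calls were made as follows: active = mean inhibition above 46.5%, the solvent-only control mean plus 3 SD; inactive = the rest.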

Target: Nuclear receptor coactivator 2 (Homo sapiens) (UniProt Q15596)
Test: inhibition of GAL4-SRC2 driven luciferase expression – cell-based, luminescence, HEK293, triplicate, confirmation (AID 652008);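 also: 0% = DMSO-treated cells and 100% = Gossypol at 36 µM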
Settings: HEK293 GAL4-SRC2 luciferase reporter, at 8.9 µM, active compounds read high

Chain of Nuclear receptor coactivator 2 (Homo sapiens) (Q15596 whole entry, looked up, the tested form may be a part): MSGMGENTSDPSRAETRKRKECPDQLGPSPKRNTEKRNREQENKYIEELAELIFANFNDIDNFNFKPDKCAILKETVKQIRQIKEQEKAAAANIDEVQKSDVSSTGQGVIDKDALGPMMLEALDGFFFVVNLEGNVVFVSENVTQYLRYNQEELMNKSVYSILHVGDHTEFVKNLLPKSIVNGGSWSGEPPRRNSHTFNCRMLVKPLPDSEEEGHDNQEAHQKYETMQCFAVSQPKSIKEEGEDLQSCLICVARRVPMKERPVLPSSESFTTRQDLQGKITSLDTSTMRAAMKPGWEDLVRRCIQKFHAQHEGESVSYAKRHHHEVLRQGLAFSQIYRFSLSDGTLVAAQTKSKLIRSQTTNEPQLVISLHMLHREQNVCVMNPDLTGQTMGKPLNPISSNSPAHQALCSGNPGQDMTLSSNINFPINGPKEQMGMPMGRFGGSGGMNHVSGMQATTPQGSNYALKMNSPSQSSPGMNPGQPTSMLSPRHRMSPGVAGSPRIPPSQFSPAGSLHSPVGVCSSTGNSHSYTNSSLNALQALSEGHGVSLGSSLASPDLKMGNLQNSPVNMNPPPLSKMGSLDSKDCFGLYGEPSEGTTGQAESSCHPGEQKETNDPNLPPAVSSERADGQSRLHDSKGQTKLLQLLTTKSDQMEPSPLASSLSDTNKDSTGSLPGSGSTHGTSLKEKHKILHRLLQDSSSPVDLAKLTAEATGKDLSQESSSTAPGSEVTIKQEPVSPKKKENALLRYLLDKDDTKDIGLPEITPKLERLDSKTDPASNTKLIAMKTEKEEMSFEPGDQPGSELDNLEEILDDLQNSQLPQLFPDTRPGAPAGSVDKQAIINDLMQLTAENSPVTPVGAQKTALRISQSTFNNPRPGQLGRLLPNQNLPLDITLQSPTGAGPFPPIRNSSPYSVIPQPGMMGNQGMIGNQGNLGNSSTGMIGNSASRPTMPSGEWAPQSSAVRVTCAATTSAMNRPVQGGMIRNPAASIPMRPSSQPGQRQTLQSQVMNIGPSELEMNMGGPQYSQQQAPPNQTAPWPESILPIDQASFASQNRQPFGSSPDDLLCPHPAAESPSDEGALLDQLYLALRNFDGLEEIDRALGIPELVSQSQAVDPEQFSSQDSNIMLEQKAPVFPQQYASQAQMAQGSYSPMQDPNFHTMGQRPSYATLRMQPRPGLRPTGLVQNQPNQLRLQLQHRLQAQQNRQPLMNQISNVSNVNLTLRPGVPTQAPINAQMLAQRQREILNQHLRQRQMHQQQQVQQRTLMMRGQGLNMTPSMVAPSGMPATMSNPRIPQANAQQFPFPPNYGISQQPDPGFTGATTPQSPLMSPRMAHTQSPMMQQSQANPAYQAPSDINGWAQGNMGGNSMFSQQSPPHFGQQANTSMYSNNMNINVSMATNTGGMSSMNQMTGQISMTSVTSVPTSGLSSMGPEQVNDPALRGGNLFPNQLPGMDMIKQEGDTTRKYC

Row | Compound | inhibition
1 | C[C@@H]1CCN(C2CC2)S(=O)(=O)c2ccc(N3CCC[C@H]3C)cc2O1 | -6.67%
2 | O=S(=O)(c1ccc(Cl)cc1)N1CCCC1c1nc(-c2ccc(Cl)cc2)no1 (stereo not given) | -14.7%
3 | COC(=O)c1cnn(-c2ccc(Cl)cc2)c1/C=N/NC(N)=S | 34.7%
4 | COC(=O)c1cc(C(=O)OC)cc(S(=O)(=O)Nc2ccc(Cl)c(N)c2)c1 | -14.7%
5 | O=C(CN1CCN(S(=O)(=O)c2ccc(F)c(F)c2)CC1)Nc1ccccc1C(=O)NC1CC1 | -35.8%
6 | O=c1c(Br)ccc(Br)cc1Br | 99.4% (active)
7 | CCOC(=O)c1ccccc1NC(=O)Cn1c(-c2nonc2N)nc2ccccc21 | 6.09%
8 | Cc1ccc2nc(C)cc(Nc3ccc4c(c3)OCCO4)c2c1 | 0.71%
9 | CCN(CC)CCNC(=O)c1ccc(NC(=O)c2ccc(S(=O)(=O)N3CCCC3)cc2)cc1 | -8.26%
10 | COc1ccc(CNCc2ccc(C(F)(F)F)cc2)cc1OC | -3.81%
11 | CCOC(=O)c1[nH]c(=S)n(-c2ccccc2)c1C(=O)OCC | -17.4%
12 | CCOC(=O)C1(Cc2ccc(Cl)cc2)CCN(C(C)Cc2ccc(O)c(OC)c2)CC1 (stereo not given) | 30.1%
13 | Cc1cccc(NC(=S)NNc2ncc(C(F)(F)F)cc2Cl)c1 | 11.6%
14 | CCN(CC)S(=O)(=O)c1ccc(Cl)c(NC(=O)COc2ccc(OC)cc2[N+](=O)[O-])c1 | -28.8%
15 | COc1ccc(-n2c(SCC(=O)NN=Cc3c(O)ccc4ccccc34)nnc2-c2ccc(C(C)(C)C)cc2)cc1 | 30.7%
16 | O=S(=O)(c1ccccc1)N1CCC(O)(CSc2ccc(F)cc2)CC1 | 13.4%
17 | Cc1ccc(C(=O)NCc2cccc(C(F)(F)F)c2)cc1S(=O)(=O)N1CCCCC1 | -8.4%
18 | CSc1nnc(NC(=O)c2nc(S(=O)(=O)Cc3cccc(C)c3)ncc2Cl)s1 | 73.1% (active)
19 | Cc1cccc(C)c1NC(=O)CN1CCN(C/C=C/c2ccccc2)CC1 | -3.36%
20 | COCCN=C1Sc2nc3c(C)cccc3cc2CN1Cc1ccco1 | 4.64%
21 | CC(=O)Nc1nc(-c2ccc3c(c2)CCN3C(=O)C2CC2)c(C)s1 | 49.3% (active)
22 | CCOc1ccc(-c2nc(CSCC(=O)N3CCN(c4cccc(OC)c4)CC3)c(C)o2)cc1 | 49.8% (active)
23 | C=C1CCC2C(C)(C)CCC[C@]2(C)[C@H]1CC1=C(O)C(=O)C(CO)=CC1=O (stereo not given in full) | 98.8% (active)
24 | O=C(NC12CC3CC(CC(C3)C1)C2)C1CC(=O)N(c2ccccc2)C1 (stereo not given) | -0.38%
25 | O=S(=O)(C/C(=C/CO)S(=O)(=O)c1ccccc1)c1ccccc1 | 67% (active)
